# Experimental data published in PubChem BioAssay (Tox21).
# Where “and” joins values, the source holds several entries; their conditions need not be identical. Equal values may be shown once. Results filed as inconclusive are left out. A number with no mark means an inactive call. Calls of active or inactive are those of the source. Calls follow the shape of the dose curve; as a rule, active = well fitted inhibition curve with a large enough effect in the repeat runs; inconclusive = weak or mixed curves, or effect the other way; inactive = no such curve, though single readings can be large or run the other way.
# Biological target: Nuclear receptor ROR-gamma (Homo sapiens) (UniProt P51449)
# Assay: qHTS assay to identify small molecule antagonists of the retinoid-related orphan receptor gamma (ROR-gamma) signaling pathway (AID 1159521; also: nearly all actives have a fitted effect of over 50% in size; as to activity change, negative = inhibition: top concentration of the series differs between compounds)
# Conditions: Tet-on RORgamma CHO cells, RORE-luciferase, 16 h; series mostly up to 92.4 µM; activity change, negative = inhibition: at the top concentration
# Excerpt: U.S. Tox21 Program National Center for Advancing Translational Sciences [NCATS] NIH Chemical Genomics Center [NCGC] U.S. Environmental Protection Agency [EPA] National Institutes of Environmental Health Sciences [NIEHS] National Toxicology Program [NTP] U.S. Food and Drug Administration [FDA] Tox21 Assay Overview: Nuclear steroid hormone receptors are involved in many biological processes including inflammatory responses, cell proliferation, and apoptosis. Environmental factors or compounds disrupting these nuclear receptor pathways and gene expression may promote susceptibility to immunotoxicants and autoimmune diseases. One important group of these expression factors are the retinoid-related orphan receptors. To assess compounds that may interfere with the retinoid-related orphan receptor gamma (ROR-gamma) transcription factor, a cell-based luciferase assay was used. The CHO cell-based assay utilizes a TET-inducible ROR expression factor and ROR response element-LUC reporter gene. Reporter gene activity was induced using Doxycycline Hyclate and measured after 16 hr incubation. Tet-on ROR gamma CHO cells were used to screen against the Tox21 10K compound library for ROR gamma antagonists by quantification of decreased reporter gene activity in terms of decreased luminescence.
# Tox21 Assay Protocol Summary: Tet-on ROR gamma CHO cells were dispensed at 1,000 cells in 4 uL of culture medium per well into white wall/solid bottom 1536-well plates using a Multidrop Combi (Thermo Scientific, Waltham, MA) dispenser. Following incubation at 37 C and 5% CO2 for 4 hr, 23 nL of compounds dissolved in DMSO, positive controls or DMSO only were transferred by a Pintool station (Kalypsys, San Diego, CA) and after 2 hr incubation at 37 C, one ul of 1 uM (final concentration) of Doxycycline Hyclate was added to all the wells by using a Flying Reagent Dispenser (FRD) (Aurora Discovery, San Diego, CA). After 16 hr incubation at 37 C and 5% CO2, 5 uL of ONE-Glo reagent (Promega Corporation, Madison, WI) was added to each assay plate using FRD. After 30 min incubation at room temperature, luminescence was quantified on a ViewLux plate reader (Perkin Elmer, Waltham, MA).
# % is scaled to controls: 0 for no effect and ±100 for the full control effect; potency is read from the fitted curve at half-maximal effect.
Structure (SMILES),"activity change, negative = inhibition",Potency
Cc1cccc(C)c1NC1=NCCCS1,3.06% [at 42.5 µM],–
CC1(C)CC(=O)CC(C)(C)N1[O],5.32%,–
O=[N+]([O-])c1cc(Cl)c(Cl)cc1Cl,3.21%,–
CCCC1CCCCN1 (stereo not given),4.65% [at 42.5 µM],–
COC1CC(=C(c2cccs2)c2cccs2)C[N+](C)(C)C1 (stereo not given),-6.2% [at 42.5 µM],–
O=[N+]([O-])O[C@H]1CO[C@H]2[C@@H]1OC[C@H]2O[N+](=O)[O-],29.8% [at 42.5 µM],–
C=CCc1ccccc1O,0.435%,–
C=CCc1ccc(OC(=O)Cc2ccccc2)c(OC)c1,2.98%,–
O=C(NC(=O)c1cc(F)c(F)cc1Cl)Nc1cc(F)ccc1N1CCC(C(=O)O)CC1,-2.77% [at 42.5 µM],–
Clc1ccc(Cl)c(Cl)c1,–,inactive
C=CCSSCC=C,0.505%,–
C[C@H]1[C@@H]2Cc3ccc(O)cc3[C@@]1(C)CCN2C,-4.39% [at 240 µM],–
CC(C)c1ccc(OP(=O)(Oc2ccc(C(C)C)cc2)Oc2ccc(C(C)C)cc2)cc1,–,27.5 µM (active) and 30.6 µM (active)
CN(C)c1ccc(N=O)cc1,–,4.34 µM (active) and 9.69 µM (active)
O=C(N/N=C/c1ccc([N+](=O)[O-])o1)c1cc([N+](=O)[O-])cc([N+](=O)[O-])c1O,36% [at 42.5 µM],–
Nc1ccccc1C(=O)OCC(O)CO (stereo not given),24.9% [at 42.5 µM],–
Cc1ncc(C[n+]2csc(CCO)c2C)c(N)n1,-3.67%,–
CCC1CCC(=O)O1 (stereo not given),11.8%,–
O=C(O)COc1cc(Cl)c(Cl)cc1Cl,–,inactive
C[N+]1(CCF)[C@@H]2CC[C@H]1CC(OC(=O)C(O)(c1ccccc1)c1ccccc1)C2 (stereo not given in full),15.5% [at 42.5 µM],–

Structure (SMILES),"activity change, negative = inhibition",Potency
Cc1nc2ccccc2c(=O)n1-c1ccccc1Cl,-8.19%,–
C=CC(C)(CCC=C(C)C)OC(=O)c1ccccc1N (stereo not given),-0.973%,–
C#C[C@]1(O)CC[C@H]2[C@@H]3CCC4=CC(=O)CCC4=C3C=C[C@@]21CC,–,9.44 µM (active)
CCCC[N+]1(C)[C@@H]2CC(OC(=O)[C@H](CO)c3ccccc3)C[C@H]1[C@@H]1O[C@@H]12 (stereo not given in full),13.7% [at 42.5 µM],–
CN1CC[C@]23c4c5ccc(O)c4O[C@H]2[C@@H](O)C=C[C@H]3[C@H]1C5,54.8%,–
CC(Oc1cc(Cl)c(Cl)cc1Cl)C(=O)O (stereo not given),-26.7%,–
O=C1c2ccccc2C(=O)N1SC(Cl)(Cl)Cl,–,6.03 µM (active) and 7.7 µM (active)
CCC(C)Cl (stereo not given),0%,–
CCC[N+](CCC)(CCC)CCC,2.58%,–
CCCCOC(=O)CCC(=O)OCCCC,3.44%,–
C#CC(O)(C=CCl)CC (stereo not given),-3.41% [at 42.5 µM],–
CCOP(=S)(OCC)SCSc1cc(Cl)ccc1Cl,13.5%,–
O=C(CCl)CCl,–,14.2 µM (active) and 12.2 µM (active)
CCNC(=O)NC(=O)/C(C#N)=N/OC,3.04%,–
O=C(O)c1cc(I)cc(I)c1I,-6.58%,–
NCCc1cc(O)c(O)cc1O,-2.1% [at 42.5 µM],–
CCc1cnc(C2=NC(C)(C(C)C)C(=O)N2)c(C(=O)O)c1 (stereo not given),–,inactive
COc1ccc(C(=O)c2c(C)n(CCN3CCOCC3)c3ccccc23)cc1,-10.5% [at 42.5 µM],–
CCCCC1C(=O)NC(=O)N(C2CCCCC2)C1=O (stereo not given),34.5% [at 42.5 µM],–
COc1ccccc1N1CCNCC1,5.42% [at 42.5 µM],–
